Experimental data taken from the supplement of paper PMC10849652.
About 7,900 targets were measured; listed, in parts, are those with a hit and a random draw of the rest. About 0.6% of all pairs of compound and target were hits.

Tests used:
Experiment in all cases: log2 fold change, soluble protein after heating vs DMSO (PISA); higher = thermal stabilisation; K562 cells, 10 uM, 30 min; active = over 0.2 and 3.5 SD of the protein, either way, in both replicates (recomputed)
[1] = compound: C1COCCN1CCN2C3=CC=CC=C3N=C2NC(=O)C4=CC(=CC=C4)[N+](=O)[O-] [IRAK-1-4 Inhibitor I]
Outline: (§1)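 K562 cells (2×10^6 cells/mL) were treated with 10 μM compound for 30 min, and aliquots were heated for 3 min over 48°C-58°C. Pooled aliquots were extracted in PBS with 0.5% NP-40 at 4°C, and the supernatant after 21,000xg for 90 min was measured by TMTpro 16plex LC-MS/MS with channel sums equalised. Reported thermal stability, relative to control samples and from duplicates, is a log2 fold change.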

[2] = compound: C=CC(=O)N1CCC[C@@H](n2nc(-c3ccc(Oc4ccccc4)cc3)c3c(N)ncnc32)C1 [ibrutinib]
Outline: as §1

[3] = compound: CC(=O)c1cnc2ccc(-c3cc(Cl)c(O)c(Cl)c3)nc2c1N[C@H]1CC[C@H](CN(C)C)CC1
Outline: as §1

[4] = compound: CC(C)(C)Cn1c(N)nc2ccc(-c3[nH]c(C(C)(C)C)nc3-c3ccc(F)cc3)nc21 [ralimetinib]
Outline: as §1

[5] = compound: CC(C)(O)CC(=O)NCCn1ccc2ncnc(Nc3ccc(Oc4cccc(C(F)(F)F)c4)c(Cl)c3)c21
Outline: as §1

[6] = compound: CC(C)C1=C2N=C(C=C(N2N=C1)NCC3=CC=CC=C3)NCCCCCCN
Outline: as §1

[7] = compound: CC(C)C[C@@H](C=O)NC(=O)[C@H](CC(C)C)NC(=O)[C@H](CC(C)C)NC(=O)OCc1ccccc1
Outline: as §1

[8] = compound: CC(C)N(C[C@H]1O[C@@H](n2cnc3c(N)ncnc32)[C@H](O)[C@@H]1O)[C@H]1C[C@@H](CCc2nc3cc(C(C)(C)C)ccc3[nH]2)C1 [pinometostat]
Outline: as §1

[9] = compound: CC1=C(C(CC(=O)N1)C2=CC=C(C=C2)C(F)(F)F)C(=O)NC3=C(C=C4C(=C3)C=NN4)F
Outline: as §1

[10] = compound: CC1=C(C2=C(C=C1)C(=O)C3=CC=CC=C3N2CCCN)C
Outline: as §1

Measured: log2 fold change

PRPF38B (UniProt Q5VTL8)
active: [3] -0.646
inactive: [1] -0.158 | [2] -0.005 | [4] -0.025 | [5] 0.045 | [6] -0.06 | [7] 0.03 | [8] -0.029 | [9] -0.007 | [10] 0.159

PIK3R1 (UniProt P27986)
inactive: [1] 0.032 | [2] -0.004 | [3] 0.077 | [4] 0.038 | [5] -0.04 | [6] -0.011 | [7] 0.027 | [8] 0.083 | [9] 0.004 | [10] 0.072

PBX2 (UniProt P40425)
inactive: [1] -0.078 | [2] 0.023 | [3] -0.122 | [4] 0.04 | [5] -0.145 | [6] -0.184 | [7] 0.078 | [8] -0.058 | [9] 0.131 | [10] -0.005

PSMC3 (UniProt P17980)
Chain of UniProt P17980 (P17980 whole entry, looked up): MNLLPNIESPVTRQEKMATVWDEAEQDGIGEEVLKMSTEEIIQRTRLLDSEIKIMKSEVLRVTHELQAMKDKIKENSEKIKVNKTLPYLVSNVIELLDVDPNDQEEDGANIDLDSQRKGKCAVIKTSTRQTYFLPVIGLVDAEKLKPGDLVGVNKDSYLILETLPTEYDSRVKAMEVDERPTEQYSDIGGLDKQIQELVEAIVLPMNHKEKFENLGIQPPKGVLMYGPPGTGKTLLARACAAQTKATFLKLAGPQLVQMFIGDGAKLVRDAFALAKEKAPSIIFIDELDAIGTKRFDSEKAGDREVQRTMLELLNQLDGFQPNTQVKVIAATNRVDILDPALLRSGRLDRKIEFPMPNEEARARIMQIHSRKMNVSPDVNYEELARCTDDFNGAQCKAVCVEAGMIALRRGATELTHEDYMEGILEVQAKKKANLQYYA
inactive: [1] -0.041 | [2] -0.021 | [3] 0.023 | [4] 0.016 | [5] 0.007 | [6] 0.048 | [7] -0.213 | [8] 0.025 | [9] 0.053 | [10] 0.023

PSMC4 (UniProt P43686)
inactive: [1] -0.056 | [2] -0.012 | [3] 0.022 | [4] 0.014 | [5] 0.029 | [6] 0.034 | [8] 0.025 | [9] 0.02 | [10] 0.016
active: [7] -0.249

PSMD3 (UniProt O43242)
Chain of UniProt O43242 (O43242 whole entry, looked up): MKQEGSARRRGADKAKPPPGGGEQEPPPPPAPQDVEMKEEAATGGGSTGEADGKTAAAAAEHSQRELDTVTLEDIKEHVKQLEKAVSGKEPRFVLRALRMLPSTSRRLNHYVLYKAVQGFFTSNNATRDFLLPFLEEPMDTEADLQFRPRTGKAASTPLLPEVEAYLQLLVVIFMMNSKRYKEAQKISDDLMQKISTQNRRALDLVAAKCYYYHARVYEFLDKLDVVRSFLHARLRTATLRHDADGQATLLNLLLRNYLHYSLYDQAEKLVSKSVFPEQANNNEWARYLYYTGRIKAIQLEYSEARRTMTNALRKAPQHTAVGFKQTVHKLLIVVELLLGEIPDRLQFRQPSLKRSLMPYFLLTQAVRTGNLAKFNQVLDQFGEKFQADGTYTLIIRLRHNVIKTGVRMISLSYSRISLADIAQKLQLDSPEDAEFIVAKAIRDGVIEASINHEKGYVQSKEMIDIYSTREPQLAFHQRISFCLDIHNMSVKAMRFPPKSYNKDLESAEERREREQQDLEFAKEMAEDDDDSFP
inactive: [1] -0.025 | [2] -0.031 | [3] 0.044 | [4] 0.023 | [5] -0.033 | [6] 0.01 | [8] 0.067 | [9] 0.016 | [10] 0.039
active: [7] -0.22

PTP4A2 (UniProt Q12974)
Chain of UniProt Q12974 (Q12974 whole entry, looked up): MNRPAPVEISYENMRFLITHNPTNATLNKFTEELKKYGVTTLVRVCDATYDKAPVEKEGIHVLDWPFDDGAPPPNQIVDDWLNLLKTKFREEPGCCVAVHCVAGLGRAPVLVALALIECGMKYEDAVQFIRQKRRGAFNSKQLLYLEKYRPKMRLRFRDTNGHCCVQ
inactive: [1] 0.019 | [2] 0.16 | [3] 0.065 | [4] 0.051 | [5] -0.051 | [6] 0.035 | [7] -0.157 | [8] -0.044 | [9] 0.191 | [10] -0.164

PHKA1 (UniProt P46020)
Chain of UniProt P46020 (P46020 whole entry, looked up): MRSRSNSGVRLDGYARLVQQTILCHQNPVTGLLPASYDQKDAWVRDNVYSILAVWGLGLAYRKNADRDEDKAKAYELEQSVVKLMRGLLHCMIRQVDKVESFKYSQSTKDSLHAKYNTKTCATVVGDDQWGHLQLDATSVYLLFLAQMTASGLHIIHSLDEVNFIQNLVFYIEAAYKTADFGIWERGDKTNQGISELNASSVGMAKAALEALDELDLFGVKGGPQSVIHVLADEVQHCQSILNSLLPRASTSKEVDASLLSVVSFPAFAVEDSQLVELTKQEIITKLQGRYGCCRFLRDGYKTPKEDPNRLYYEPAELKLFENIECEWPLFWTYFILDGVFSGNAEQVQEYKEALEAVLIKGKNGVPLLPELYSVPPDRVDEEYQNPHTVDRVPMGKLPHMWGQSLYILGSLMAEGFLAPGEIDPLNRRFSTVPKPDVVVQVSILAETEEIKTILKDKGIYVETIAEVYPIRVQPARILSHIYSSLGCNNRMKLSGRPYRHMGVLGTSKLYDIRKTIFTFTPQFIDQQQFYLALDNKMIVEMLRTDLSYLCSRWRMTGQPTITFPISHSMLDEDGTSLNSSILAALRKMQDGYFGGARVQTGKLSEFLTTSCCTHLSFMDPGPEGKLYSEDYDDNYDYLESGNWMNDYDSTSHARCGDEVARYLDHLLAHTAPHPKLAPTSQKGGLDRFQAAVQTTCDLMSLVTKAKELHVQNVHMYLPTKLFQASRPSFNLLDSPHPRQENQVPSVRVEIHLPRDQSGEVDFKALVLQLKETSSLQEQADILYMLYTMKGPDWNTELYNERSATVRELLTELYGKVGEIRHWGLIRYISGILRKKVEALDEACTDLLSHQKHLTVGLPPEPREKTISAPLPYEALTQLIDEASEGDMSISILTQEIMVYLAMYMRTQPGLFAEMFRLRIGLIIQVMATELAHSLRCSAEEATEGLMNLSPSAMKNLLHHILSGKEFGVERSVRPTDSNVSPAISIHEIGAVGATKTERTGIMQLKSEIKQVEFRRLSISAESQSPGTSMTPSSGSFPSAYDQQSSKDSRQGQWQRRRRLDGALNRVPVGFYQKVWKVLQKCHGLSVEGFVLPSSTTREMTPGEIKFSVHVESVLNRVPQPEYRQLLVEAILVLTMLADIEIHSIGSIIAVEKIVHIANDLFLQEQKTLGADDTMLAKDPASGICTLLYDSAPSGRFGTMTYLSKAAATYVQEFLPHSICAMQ
inactive: [1] -0.043 | [2] -0.001 | [3] 0.306 | [4] -0.03 | [5] -0.161 | [6] 0.011 | [7] 0.195 | [8] -0.023 | [9] 0.118 | [10] 0.022

PEX16 isoform 2 (UniProt Q9Y5Y5)
active: [6] -0.407
inactive: [1] -0.068 | [2] -0.059 | [3] -0.025 | [4] -0.104 | [5] -0.067 | [7] 0.033 | [8] -0.052 | [9] 0.03 | [10] 0.136

PLCB3 (UniProt Q01970)
Chain of UniProt Q01970 (Q01970 whole entry, looked up): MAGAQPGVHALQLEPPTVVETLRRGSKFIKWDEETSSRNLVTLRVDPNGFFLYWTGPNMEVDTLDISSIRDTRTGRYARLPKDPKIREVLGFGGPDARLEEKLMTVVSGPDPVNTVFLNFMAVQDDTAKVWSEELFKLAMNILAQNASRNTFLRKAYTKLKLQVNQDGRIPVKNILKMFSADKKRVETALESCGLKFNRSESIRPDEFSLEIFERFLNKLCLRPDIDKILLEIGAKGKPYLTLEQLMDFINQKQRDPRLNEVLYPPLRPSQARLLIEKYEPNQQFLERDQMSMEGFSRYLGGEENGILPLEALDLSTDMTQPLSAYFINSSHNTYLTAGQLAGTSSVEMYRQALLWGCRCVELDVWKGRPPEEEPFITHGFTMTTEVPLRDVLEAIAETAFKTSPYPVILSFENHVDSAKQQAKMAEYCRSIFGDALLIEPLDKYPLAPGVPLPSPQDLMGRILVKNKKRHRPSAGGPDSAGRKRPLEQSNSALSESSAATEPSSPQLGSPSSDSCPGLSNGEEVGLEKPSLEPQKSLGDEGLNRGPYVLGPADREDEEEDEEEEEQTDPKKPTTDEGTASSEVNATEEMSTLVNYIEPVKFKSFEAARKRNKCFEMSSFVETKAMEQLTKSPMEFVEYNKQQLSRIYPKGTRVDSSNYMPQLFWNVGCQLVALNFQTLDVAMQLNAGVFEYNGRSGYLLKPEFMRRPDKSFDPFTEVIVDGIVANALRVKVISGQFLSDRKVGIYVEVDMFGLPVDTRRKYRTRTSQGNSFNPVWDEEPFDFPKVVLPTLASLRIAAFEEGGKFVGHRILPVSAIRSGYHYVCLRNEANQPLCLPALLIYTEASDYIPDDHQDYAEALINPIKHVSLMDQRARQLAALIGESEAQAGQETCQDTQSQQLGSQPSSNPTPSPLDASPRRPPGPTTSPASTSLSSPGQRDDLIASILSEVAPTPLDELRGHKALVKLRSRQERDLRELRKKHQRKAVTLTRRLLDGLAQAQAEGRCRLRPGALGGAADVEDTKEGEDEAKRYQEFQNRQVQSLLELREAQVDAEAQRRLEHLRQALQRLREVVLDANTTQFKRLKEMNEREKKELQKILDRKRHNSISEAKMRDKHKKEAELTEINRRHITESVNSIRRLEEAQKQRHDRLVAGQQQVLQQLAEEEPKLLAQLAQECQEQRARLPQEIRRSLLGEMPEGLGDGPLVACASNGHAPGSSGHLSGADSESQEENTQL
inactive: [1] -0.013 | [2] -0.026 | [3] -0.017 | [4] 0.014 | [5] -0.064 | [6] -0.138 | [7] -0.003 | [8] 0.01 | [9] -0.022 | [10] 0.004

PCYT1A (UniProt P49585)
Chain of UniProt P49585 (P49585 whole entry, looked up): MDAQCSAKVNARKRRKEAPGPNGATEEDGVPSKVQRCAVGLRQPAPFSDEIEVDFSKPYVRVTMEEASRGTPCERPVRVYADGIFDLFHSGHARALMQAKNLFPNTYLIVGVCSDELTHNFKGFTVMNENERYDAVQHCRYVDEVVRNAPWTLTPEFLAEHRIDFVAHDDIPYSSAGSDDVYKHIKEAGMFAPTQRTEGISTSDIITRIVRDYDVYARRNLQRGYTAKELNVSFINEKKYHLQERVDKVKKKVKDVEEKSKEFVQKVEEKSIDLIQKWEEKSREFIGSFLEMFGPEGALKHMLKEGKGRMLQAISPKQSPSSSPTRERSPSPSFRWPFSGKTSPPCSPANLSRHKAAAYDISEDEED
inactive: [1] 0.081 | [2] -0.032 | [3] -0.007 | [4] -0.072 | [5] -0.019 | [6] -0.163 | [7] 0.084 | [8] -0.005 | [9] 0.116 | [10] -0.137

PRKAR1A (UniProt P10644)
Chain of UniProt P10644 (P10644 whole entry, looked up): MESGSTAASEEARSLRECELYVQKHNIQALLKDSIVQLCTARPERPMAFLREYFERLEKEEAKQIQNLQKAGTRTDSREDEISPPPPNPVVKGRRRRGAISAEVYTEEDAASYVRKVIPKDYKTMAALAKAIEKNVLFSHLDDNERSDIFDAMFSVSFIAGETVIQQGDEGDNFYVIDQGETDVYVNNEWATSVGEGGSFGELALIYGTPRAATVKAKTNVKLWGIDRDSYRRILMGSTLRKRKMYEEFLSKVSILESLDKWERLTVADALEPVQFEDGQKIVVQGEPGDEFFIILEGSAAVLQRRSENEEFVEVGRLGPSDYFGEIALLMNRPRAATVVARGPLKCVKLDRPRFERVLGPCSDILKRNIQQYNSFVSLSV
inactive: [1] -0.068 | [2] 0.035 | [3] -0.049 | [4] 0.268 | [5] 0.041 | [6] -0.149 | [7] 0.041 | [8] 0.131 | [9] -0.084 | [10] -0.127

POP1 (UniProt Q99575)
inactive: [1] -0.024 | [2] 0 | [3] 0.001 | [4] 0.029 | [5] -0.006 | [6] 0.013 | [7] -0.03 | [8] 0.003 | [9] 0.008
active: [10] -0.271

PLBD1 (UniProt Q6P4A8)
Chain of UniProt Q6P4A8 (Q6P4A8 whole entry, looked up): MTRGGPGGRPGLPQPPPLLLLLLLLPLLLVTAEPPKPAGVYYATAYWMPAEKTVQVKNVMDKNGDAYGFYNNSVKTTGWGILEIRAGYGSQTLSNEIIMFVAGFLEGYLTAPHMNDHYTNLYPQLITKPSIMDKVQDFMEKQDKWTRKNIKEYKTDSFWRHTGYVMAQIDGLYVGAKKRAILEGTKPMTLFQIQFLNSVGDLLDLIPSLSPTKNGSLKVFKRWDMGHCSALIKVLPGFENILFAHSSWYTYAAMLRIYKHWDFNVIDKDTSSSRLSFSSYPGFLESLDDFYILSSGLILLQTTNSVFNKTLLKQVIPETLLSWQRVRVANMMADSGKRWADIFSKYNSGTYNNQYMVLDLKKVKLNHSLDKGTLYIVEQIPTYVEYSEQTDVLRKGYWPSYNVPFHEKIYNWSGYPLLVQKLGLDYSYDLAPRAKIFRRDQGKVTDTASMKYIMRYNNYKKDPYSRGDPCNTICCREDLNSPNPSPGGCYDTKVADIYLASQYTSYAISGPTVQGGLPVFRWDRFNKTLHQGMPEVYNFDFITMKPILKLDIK
inactive: [1] 0.033 | [2] -0.002 | [3] 0.025 | [4] -0.077 | [5] 0.036 | [6] -0.012 | [7] -0.015 | [8] 0.057 | [9] -0.019 | [10] 0.02

PTMA (UniProt P06454)
Chain of UniProt P06454 (P06454 whole entry, looked up): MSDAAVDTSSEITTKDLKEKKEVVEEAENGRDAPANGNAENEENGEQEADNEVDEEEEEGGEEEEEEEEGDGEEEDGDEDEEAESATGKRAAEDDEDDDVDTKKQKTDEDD
inactive: [1] 0.034 | [2] 0.049 | [3] 0.127 | [4] 0.251 | [5] -0.133 | [6] 0.085 | [7] -0.289 | [8] -0.092 | [9] 0.063 | [10] -0.021
